Screens deposited in PubChem by National Center for Advancing Translational Sciences (NCATS).
VP16 counter: inhibits Gal4-VP16 luciferase reporter, ROR gamma counter-screen; Drosophila S2 Gal4-VP16 UAS-luciferase, luminescence, 20 h; Potency, µM (series often up to 53.6 µM), inactives show at the top dose activity, negative = inhibition, usual class: inhibitors; actives 3.5% (n = 310,000);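 note: Gal4-VP16 expression switched on by copper sulfate through the metallothionein promoter; % is set by controls: 0 for no effect and ±100 for the full control effect; nearly all actives have a fitted effect of over 50% in size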
KB-V1 cytotox: kills drug-selected multidrug resistant KB-V1 cells. KB-V1 MDR cells viability, CellTiter-Glo, 72 h. Potency, µM (top dose mostly 46.1 µM), hits mostly cytotoxic. actives 3.4% (n = 400,000); note: % is set by controls: 0 for no effect and ±100 for the full control effect; nearly all actives have a fitted effect of over 60% in size
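Compound-treated KB-V1 multidrug-resistant cells, 72 h, 37 degrees C; viability by CellTiter-Glo. Fitted qHTS curves give the values.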
KB-3-1 tox: KB-3-1 parental cell cytotoxicity. KB-3-1 viability, CellTiter-Glo ATP luminescence, 72 h. Potency, µM (top dose mostly 46.1 µM), actives largely listed as cytotoxic. actives 1.4% (n = 400,000). AID 1347075; note: % is set by controls: 0 for no effect and ±100 for the full control effect; nearly all actives have a fitted effect of over 60% in size
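Cytotoxicity in the drug-sensitive parental line KB-3-1 was scored as loss of CellTiter-Glo luminescence following 72 h incubation with compound. Values come from curve fitting of normalized concentration-response data.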
SW480 rereplic: DNA re-replication induction in SW480 cells; AID 624297; Potency, µM (top dose mostly 46.1 µM), without a hit: at the highest dose re-replication activation, most hits filed as activators; SW480 DNA re-replication, Hoechst DNA content imaging, 48 h; actives 1.8% (n = 340,000); note: % of control where 0% means no effect; nearly all actives have a fitted effect of over 55% in size
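First, 250 cells per well were seeded. Next, compound or vehicle (23 nL) was pinned in, plates sat 48 hr at 37 C. Finally Hoechst was added for 40 min before fluorescence scanning.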
MCF10A rereplic: inducers of DNA re-replication in MCF 10A breast cells | MCF 10A DNA re-replication, Hoechst nuclear intensity, 48 h | Potency, µM (titrated, usually from 46.1 µM), without a hit: at the top dose activity, positive = re-replication, hits mostly activators | actives 2.9% (n = 350,000); note: % of control where 0% means no effect; nearly all actives have a fitted effect of over 50% in size
RORg inh: ROR gamma (mouse) transcription inhibition. P51450. Drosophila S2 Gal4-RORgamma UAS-luciferase reporter, 20 h. Potency, µM (series often up to 53.6 µM), for the others: top-dose activity change, negative = inhibition, hits mostly inhibitors. actives 5.4% (n = 310,000). AID 2551; note: % is set by controls: 0 for no effect and ±100 for the full control effect; nearly all actives have a fitted effect of over 60% in size
Target sequence (P51450 whole entry, looked up, the tested form may be a part): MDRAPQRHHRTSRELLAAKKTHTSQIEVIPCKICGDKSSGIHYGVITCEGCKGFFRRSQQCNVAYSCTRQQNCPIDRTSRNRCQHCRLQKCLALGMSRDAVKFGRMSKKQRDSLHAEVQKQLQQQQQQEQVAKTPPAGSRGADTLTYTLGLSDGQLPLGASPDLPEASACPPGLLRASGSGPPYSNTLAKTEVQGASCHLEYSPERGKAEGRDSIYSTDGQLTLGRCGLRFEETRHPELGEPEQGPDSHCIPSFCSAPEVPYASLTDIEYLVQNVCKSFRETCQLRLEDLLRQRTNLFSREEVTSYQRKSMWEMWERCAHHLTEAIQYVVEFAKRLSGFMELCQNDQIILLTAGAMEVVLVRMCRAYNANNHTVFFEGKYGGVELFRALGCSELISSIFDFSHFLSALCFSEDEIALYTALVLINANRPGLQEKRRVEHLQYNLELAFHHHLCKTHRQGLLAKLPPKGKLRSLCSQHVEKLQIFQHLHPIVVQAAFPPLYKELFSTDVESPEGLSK
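A Gal4/UAS one-hybrid system in insect cells: metallothionein-promoter Gal4–ROR gamma fusion plus Photinus luciferase reporter. Copper sulfate 700 uM final, 20 hr ambient incubation, luminescent detection after 10 min with reagent.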
Starred values were filed as active, the others as inactive; i = inactive; u = inconclusive; x = no result shown; [ ] = dose if it differs, or a comment. A selection: hits, their analogues and other compounds. The true share with any hit is near 10%. Calls come from the whole dose curve; as a rule, active = well fitted curve in the direction sought with a large enough effect; inconclusive = small, poorly fitted or top-dose-only effect, or another doubt; inactive = no such curve, though single readings can be large; an effect the other way counts as inactive or inconclusive. Potency is the fitted concentration of half-maximal effect.

SMILES | VP16 counter | KB-V1 cytotox | KB-3-1 tox | SW480 rereplic | MCF10A rereplic | RORg inh
O=C(O)COc1ccc2occ(C(=O)c3ccccc3)c2c1 | -3.8% | i | i | -7.8% | -2.9% | -15.6%
CCN1c2ccccc2-c2nc(SCC(=O)Nc3cccc(C)c3C)ncc2S1(=O)=O | x | i | i | x | x | x
Cc1ccn2c(Nc3ccc4c(c3)OCCO4)c(-c3ccc(C)o3)nc2c1 | x | i | i | x | x | x
S=C(Nc1cccc(Cl)c1)N1CCN(c2ccccn2)CC1 | 12.6µM* | i | i | -1.3% | -1.7% | 11.2µM*
Cc1ccc(O)c(NC(=S)NC(=O)c2ccccc2Cl)c1 | 12.6µM* | i | i | 10.9% | u | 3.55µM*
O=C(Nc1nc2c(F)cc(F)cc2s1)c1ccc(S(=O)(=O)N2CCc3ccccc32)cc1 | x | i | u | x | x | x
O=C(CCC(=O)N1CC2CCCN2c2ccccc21)NCc1ccc(F)cc1 (stereo not drawn) | x | i | i | x | x | x
COC(=O)CSc1[nH]c2ccc(Br)cc2c1[N+](=O)[O-] | 18.0% | i | i | 6.3% | 11.6µM* | 2.5%
COc1cc(C2CC(=O)C3=C(C2)Nc2ncnn2C3c2cccs2)cc(OC)c1OC (stereo not drawn) | -3.0% | i | i | -19.6% | 5.5% | 19.9%
CN(Cc1ccc(Cl)s1)C(=O)CCl | -75.8% | u | u | u | u | 10µM*
COc1cc(CN2C[C@@H](CO)O[C@@H](n3cnc4c(N5CCN(C)CC5)ncnc43)C2)cc(OC)c1OC | x | i | i | x | x | x
C[C@H]1/C=C\CC(=O)OC[C@H](C)C(=O)N2CCC[C@@H]2C(=O)OC1 | 11.5%[10 µM] | x | x | x | x | -5.8%[10 µM]
COc1cc(Cl)c(NS(=O)(=O)c2ccc(-c3cnc(C4CC4)o3)cc2)c(OC)c1 | x | 1.03µM* | 1.64µM* | x | x | x
COC(=O)[C@@]12C[C@@H](CC(=O)N3CCSCC3)C(=O)N(Cc3ccco3)C1=CCC(C)(C)C2 | x | u | i | x | x | x
Cc1ccc(C2CC(=O)N(Cc3ccccc3)c3c2c(C)nn3-c2nc(C)cc(C)n2)cc1 (stereo not drawn) | x | i | i | x | x | x
CCN(CC)C(=S)NC(=O)c1cccnc1 | 5.62µM* | i | u | -15.3% | -0.8% | 2.51µM*
O=C1NC(c2ccccc2)N=C2Oc3ccccc3C=C12 (stereo not drawn) | x | 4.11µM* | 1.3µM* | u | u | x
COc1ccc(N2C(=O)C(Cl)=C(Oc3cccc(OC)c3)C2=O)cc1 | u | i | i | 15.4% | 3.3% | 11.2µM*
CCOc1ccc(OCC)c(NS(=O)(=O)c2cc(-c3cc(C)no3)ccc2C)c1 | x | i | i | x | x | x
CCOC(=O)c1c(Nc2ccc(F)cc2)nnc(-c2ccccc2)c1-c1ccccc1 | x | i | i | x | x | x
CCC(C)(C)NC(=O)C(c1ccccn1)N(C(=O)c1csnn1)C1CCCCC1 (stereo not drawn) | -8.8% | u | i | 3.6% | 7.31µM* | 35.0%
Cc1cc(/C=N/n2cnnc2)c(C)n1-c1ccccc1 | 14.8% | 5.8µM* | 3.26µM* | -2.8% | 7.9% | 19.8%
O=C(Nc1ccc(O)c(-c2nc3ccccc3o2)c1)C1(c2ccccc2)CCCC1 | 8.91µM* | u | u | 9.8% | -1.0% | 5.62µM*
C=CCc1cccc(/C=N/NC(=O)CNc2cccc3ccccc23)c1O | 1.12µM* | i | u | u | u | 0.562µM*
C=CCn1c(SCC(=O)Nc2ccccc2C)nc2sc(C)c(C)c2c1=O | 20µM* | u | i | u | u | 35.5µM*
SMILES | VP16 counter | KB-V1 cytotox | KB-3-1 tox | SW480 rereplic | MCF10A rereplic | RORg inh
CCOc1cc(CNC(C)(C)CO)cc(Br)c1OCc1ccc(Cl)cc1Cl | u | u | i | 28.1% | 6.51µM* | u
CC(C)C[C@H](NC(=O)OC(C)(C)C)C(=O)N[C@@H](CO)[C@H](O)[C@@H]1C[C@@H]1C(=O)NC1CCCCC1 | 2.3% | 10.3µM* | i | 8.6% | u | -0.1%
Cc1cc(NC(=O)CN2CCOCC2)n(-c2nc3ccccc3s2)n1 | 0.6% | u | i | 9.9% | 14.6µM* | 3.55µM*
Cc1nc2ccccc2n1CCc1nc2c3ccccc3nc(=S)n2[nH]1 | 10µM* | i | i | -7.9% | -3.0% | 3.55µM*
COC(=O)NC(c1cccc(F)c1)C(C(C)=O)C(=O)OC (stereo not drawn) | -7.3%[10 µM] | x | x | x | x | -4.9%[10 µM]
Cc1ccc(Cl)cc1N1C(=O)CC(Sc2ncccn2)C1=O (stereo not drawn) | u | i | i | u | u | 20µM*
COC(=O)c1ccc(C(NC(=O)OCc2ccccc2)/C(=C/[C@@H](C)C(=O)NC2CCCCC2)c2cccnc2)cc1 (stereo partly drawn) | 0.5% | x | x | x | x | u
CC(C)C[C@H](NC(=O)[C@H](Cc1cnc[nH]1)NC(=O)[C@@H](N)Cc1cnc[nH]1)C(=O)NCC(=O)NCC(=O)N[C@@H](C)C(=O)N[C@@H](CCCCN)C(=O)N[C@@H](CCC(N)=O)C(=O)N[C@@H](C)C(=O)NCC(=O)N[C@@H](CC(=O)O)C(=O)N[C@H](C(=O)O)C(C)C | -1.3% | x | x | x | x | 10.8%
COc1nc(OC)nc(N2CCCCCC2)n1 | 1.0% | i | i | -1.7% | 20.6µM* | -40.6%
Cc1ccc2c(c1)c1c(c(=O)n(-c3cccc(Cl)c3)c(=O)n1CC(=O)c1ccc(Cl)cc1)n2C | x | i | i | x | x | x
CC1=CN2C(=N)/C(=C/c3ccc(C)o3)C(=O)N=C2S1 | 10µM* | i | i | -2.3% | 1.8% | 1.41µM*
COc1ccc(NC(=O)C2Cc3c(-c4cccc(NC(C)=O)c4)ccnc3O2)cn1 (stereo not drawn) | x | i | 4.61µM* | x | x | x
COc1ccccc1NC(=O)CSc1nc2nc(C)cc(C)c2c(=O)[nH]1 | 8.4% | i | i | 0.4% | u | -20.3%
c1ccc(-c2nc(-c3ccncc3)n[nH]2)nc1 | 12.6µM* | i | i | 3.7% | -11.6% | 5.01µM*
COc1ccc(O)c(/C=N/NC(=O)c2c(C)nnn2-c2nonc2N)c1 | u | i | i | 7.31µM* | 1.4% | 11.2µM*
Cc1ccc(NC(=O)c2ccc(C)c(S(=O)(=O)N3CCOCC3)c2)nc1 | x | 14.6µM* | i | -6.1% | 6.8% | x
FC(F)Oc1ccc(NC(=S)N2CCc3ccccc32)cc1 | -89.6% | i | i | -4.7% | -0.5% | 8.91µM*
